Assay outcomes (PubChem BioAssay)
H9c2 protect: modulators protecting cardiomyocytes from myocardial damage; 360,000 compounds, 0.63% hits; H9c2 cardiomyocytes, H2O2 injury protection, ATPLite, 2 h; AID 588492; protection from H2O2 cell death, % at 20 µM;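 active = compounds giving at least 50% protection of heart cells from peroxide-induced death in the single-dose screen, raw or plate-pattern-corrected value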;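 note: 0% = DMSO wells with peroxide and 100% = DMSO wells without peroxide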
ALR H2O2 inh: inhibitors of human sulfhydryl oxidase ALR. P55789. purified ALR, DTT oxidation, H2O2 HRP-luminol luminescence. inhibition, % (test concentration not listed). 290,000 compounds, 3.8% hits. AID 485317;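 active = mean replicate inhibition above about 79%, with every replicate also reaching it, limit read from the data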
Target sequence (P55789 whole entry, looked up): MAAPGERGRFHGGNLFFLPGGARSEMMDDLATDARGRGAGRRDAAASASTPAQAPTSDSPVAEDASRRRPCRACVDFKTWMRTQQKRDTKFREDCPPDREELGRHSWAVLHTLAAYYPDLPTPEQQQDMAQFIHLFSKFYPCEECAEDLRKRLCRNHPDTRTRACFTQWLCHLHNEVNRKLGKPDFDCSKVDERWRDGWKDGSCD
PfGluPho inh: PfG6PD (Plasmodium falciparum) enzyme inhibition. PfGluPho enzyme, NADPH resazurin-diaphorase fluorescence. inhibition, % at 20 µM. 350,000 compounds, 0.78% hits;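 active = inhibition reaching at least a set limit at 20 µM in the primary screen, cut at about 59% in these data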;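 note: 0% = DMSO wells with substrate and 100% = DMSO wells lacking glucose-6-phosphate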
M18AAP inhibitor: PfM18AAP enzyme inhibition; inhibition, % at 7.35 µM; AID 1822; 290,000 compounds, 1.2% hits; recombinant PfM18AAP, H-Glu-NHMec fluorogenic cleavage;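 active = inhibition above the campaign mean inhibition over all tested compounds plus 3 SD, cut at about 28% in these data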;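 note: 0% = plate median of test compound wells and 100% = 2 mM ZnCl2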
PHOSPHO1 block: PHOSPHO1 (human) inhibition; Q8TCT1; recombinant PHOSPHO1, absorbance phosphatase assay; inhibition, % at 13.3 µM; 290,000 compounds, 1.1% hits; AID 1565; in the data active = inhibition above about 60%
Target sequence (Q8TCT1 whole entry, looked up): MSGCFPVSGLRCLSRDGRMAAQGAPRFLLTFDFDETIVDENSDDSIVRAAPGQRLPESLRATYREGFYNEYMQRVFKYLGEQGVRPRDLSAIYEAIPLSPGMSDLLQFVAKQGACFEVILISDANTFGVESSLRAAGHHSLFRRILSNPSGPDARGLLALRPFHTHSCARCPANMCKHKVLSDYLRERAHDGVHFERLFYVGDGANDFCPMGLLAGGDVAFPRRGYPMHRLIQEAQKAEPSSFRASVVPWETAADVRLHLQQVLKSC
* hit, by the source's call; . = no result shown. This is a sample that favours compounds with a hit; in the whole collection about 5.6% have one here.

SMILES	H9c2 protect	ALR H2O2 inh	PfGluPho inh	M18AAP inhibitor	PHOSPHO1 block
Cc1ccc(-n2cc(C(C)(C)C)[nH]c2=S)cc1	-3	39	33	7	93*
O=C(NC(=S)Nc1cccc2c(O)cccc12)c1ccccc1[N+](=O)[O-]	3	31	22	18	21
COc1ccc(NC(=O)COc2ccc(Br)cc2)c(OC)c1	-3	.	-2	-2	60*
N#Cc1ccccc1CN1C(=O)S/C(=C/c2cccn2-c2ccc(C(=O)O)cc2)C1=O	7	98*	-28	-6	-1
O=C(Cn1cnc2sc3c(c2c1=O)CCCC3)NCC(=O)Nc1ccc(F)cc1F	-7	-1	4	2	65*
O=C1C(=C2CCCCC2)SC(=S)N1Cc1ccco1	14	43	15	25	70*
COC(=O)c1ccccc1NC(=O)c1ccc2nccnc2c1	64*	-1	4	3	-10
O=C1OCCN1C(=O)[C@H]1[C@H](c2ccc([N+](=O)[O-])cc2)C(c2cccc(Cl)c2)=NN1c1ccc(Br)cc1	51*	.	10	.	.
Cc1cccc(-n2nnnc2SCc2csc(-c3ccccc3)n2)c1	-16	44	25	-3	4
CC(C)CC(=O)Nc1nc(=S)ss1	-16	26	46	0	10
CCN(CC)c1ccc(NC(=O)CN2CCN(c3ccccc3F)CC2)cc1	3	99*	14	2	-45
O=C1C(Cl)=C(N2CCC(C(=O)O)CC2)C(=O)c2ccccc21	-10	50	43	9	33
O=C(O)/C=C/c1cn(-c2ccccc2)nc1-c1ccc(-c2ccc([N+](=O)[O-])cc2)o1	15	-3	29	-26	-5
Nn1cc(-c2ccccc2)nc1SCC(=O)Nc1cccc(S(N)(=O)=O)c1	7	99*	3	6	-3
CCOc1ccc(CCNC(=O)CS(=O)Cc2nc(-c3ccc(OC)cc3)oc2C)cc1OCC (stereo not given)	-1	99*	12	-4	18
CCOC(=O)c1sc(=S)n(CC)c1NC(=O)CC	6	6	-5	-2	15
COc1cc(-c2cnc3c(NC=O)cc(-c4cccc(NC(C)=O)c4)cn23)cc(OC)c1OC	54*	.	.	.	.
CCCCC1(C)OC(=O)C(=Cc2ccc(N(CC)CC)cc2)C(=O)O1 (stereo not given)	-10	97*	-5	-6	47
O=C(Nc1cccc2c1[nH]c(=O)c1ccccc12)C(F)(F)F	36	.	9	.	.
COCCC(=O)N(Cc1ccc2c(c1)OCO2)C(C(=O)NC1CCCCC1)c1ccncc1 (stereo not given)	0	-9	-1	30*	3
C#CCn1c(=NC(=O)CSC(C)=O)sc2cc(F)ccc21	-6	97*	-5	1	32
CC(C)=C[C@H]1C[C@H](C)[C@H]2CC[C@H](C)c3c(O)c(O[C@H]4OC[C@H](O)[C@@H](O)[C@@H]4O)c(C)c1c32	-4	.	.	.	.
OC[C@@H]1CN(Cc2ccncc2)C[C@H](n2cnc3c(N4CCCC4)ncnc32)O1	5	.	.	.	.
CC(C)(C)c1cc(C(=O)N/N=C/c2ccccc2O)n(-c2ccccc2)n1	51*	-3	2	2	14
Cc1ccc2nsnc2c1S(=O)(=O)N1CCOCC1	12	98*	-16	0	-12
SMILES	H9c2 protect	ALR H2O2 inh	PfGluPho inh	M18AAP inhibitor	PHOSPHO1 block
CC(=O)Nc1ccc(-c2csc(Nc3ccccn3)n2)cc1	-4	6	27	-1	22
CC(=O)NC/C(C)=N\Nc1ccc([N+](=O)[O-])cc1	1	.	0	1	9
COc1ncccc1C(=O)N1CCCC(C(=O)Nc2cccc(-c3ccc(F)cc3)c2)C1 (stereo not given)	-13	.	-2	.	.
C=CCn1c(SCC(C)=O)nc2scc(-c3ccc(C)o3)c2c1=O	2	96*	3	-44	-3
O=C(NCc1ccco1)C(c1ccncc1)N(C(=O)Cc1cccs1)c1ccccc1 (stereo not given)	4	-10	25	6	28
CC(C)C(OC(=O)C1=Cc2ccccc2OC1)C(=O)NCC1CCCO1 (stereo not given)	0	.	1	.	.
COC(=O)[C@@H](NC(=O)Nc1cccc(OC)c1)C(C)C	6	2	-17	-2	60*
NS(=O)(=O)c1cccc(NC(=O)CSc2nc3ccc(Cl)cc3[nH]2)c1	-8	97*	24	-2	44
COc1ccc(CC(=O)N(C)C2CCCCC2)cc1S(=O)(=O)N1CCOCC1	10	-2	2	-7	8
CCc1nc2c(OCc3ccc(C#N)cc3)cccn2c1N(C)C(=O)c1ccc(C)cc1	2	.	.	.	.
Cc1csc(NC(=O)CSc2nc(C)nc3c2c(=O)n(C)c(=O)n3C)n1	25	98*	5	.	0
CCOC(=O)c1c(C)[nH]c(C)c1C(=O)COC(=O)Cc1n[nH]c(=O)c2ccccc12	49	0	0	.	.
COc1cc(N/N=C/c2ccc(N(C)C)cc2)ncn1	-31	.	11	10	37
COc1ccccc1CCC(=O)OCC(=O)NC1CCCCC1	-5	-2	-11	-7	23
O=C(Nc1cccc(F)c1)C1CCN(C(=O)N2CCOc3ccccc32)CC1	9	3	7	-2	31
CCOc1ccccc1/C=N/Nc1cc(C)nc2ccc(C)cc12	-6	18	18	1	36
CSc1cccc(-n2cc(-c3ccc4c(c3)OCO4)[nH]c2=O)c1	12	-14	-15	29*	27
O=c1[nH]c2ccc(NCc3ccc(F)cc3)cc2[nH]1	0	100*	30	-113	4
CCOC(=O)C1(C)CCCN(C(=O)COc2ccccc2)C1 (stereo not given)	5	.	.	.	.
Cc1cc(C(=O)NNc2ccc(F)cc2F)no1	-4	98*	4	26	22
O=C(Nc1ccc(-c2nc3cccnc3s2)cc1)c1ccco1	6	1	8	4	8
Cc1ccc(S(=O)(=O)NN=Cc2c(O)ccc3ccccc23)cc1	5	.	-17	.	.
Cc1cc(C(=O)CCl)c(C)n1CCc1ccccc1	.	96*	-2	1	53
c1cncc(Nc2nc(-c3cccs3)cs2)c1	-6	96*	53	30*	2
COc1ccc(/C=C(\C#N)C(=O)NCCc2ccccc2)cc1OCc1ccccc1	14	5	16	9	-3
COCCNC(=O)C1(C)CCCN(Cc2c(C)nn(-c3ccccc3)c2C)C1 (stereo not given)	-1	.	.	.	.
Cc1oc(-c2ccc(Cl)cc2)nc1CS(=O)CC(=O)NCc1ccco1 (stereo not given)	-4	99*	0	-3	10
CC(=O)Nc1ccc(S(=O)(=O)/N=C2/NC(=O)/C(=C\c3ccco3)S2)cc1	8	99*	-30	10	9
O=C(COC(=O)COc1ccccc1)NCCC1=CCCCC1	4	-7	2	.	.
